Hits are enriched below; roughly 27% of the tested compounds scored in any of these assays.
CYP2C19 act: human CYP2C19 activators, primary screen, biochemical, luminescence | 96,000 tested, under 10 active | Cytochrome P450 2C19 (Homo sapiens), P33261 | activation factor at 5 µM | recombinant CYP2C19, luciferin-H EGE luminescence; active compounds read high; 0 = fully inhibited enzyme, 1 = untreated enzyme | AID 1025, 2008;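 active means activation factor of at least 2 at 5 µM in the primary screen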;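 further: 0 = wells with 2.5 mM tranylcypromine and 1 = vehicle-only wells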
Target sequence (P33261 whole entry, looked up): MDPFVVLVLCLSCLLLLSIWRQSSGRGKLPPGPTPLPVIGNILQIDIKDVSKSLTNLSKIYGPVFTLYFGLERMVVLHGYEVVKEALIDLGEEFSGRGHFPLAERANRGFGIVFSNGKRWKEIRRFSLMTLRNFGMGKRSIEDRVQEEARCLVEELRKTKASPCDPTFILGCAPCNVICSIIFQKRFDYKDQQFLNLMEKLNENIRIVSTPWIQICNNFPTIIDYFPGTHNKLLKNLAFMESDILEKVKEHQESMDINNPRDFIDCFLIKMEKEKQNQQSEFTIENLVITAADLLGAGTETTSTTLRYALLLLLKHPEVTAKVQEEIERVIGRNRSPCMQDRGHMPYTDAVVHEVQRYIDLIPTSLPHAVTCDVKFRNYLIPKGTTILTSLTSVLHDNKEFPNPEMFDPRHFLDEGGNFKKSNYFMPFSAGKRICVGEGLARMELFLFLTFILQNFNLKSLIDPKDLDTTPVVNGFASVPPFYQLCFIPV
Cav3 T inh: Cav3.2 calcium influx blockers – cell-based, Fluo-4 calcium fluorescence, FDSS, MLSMR library, primary screen | Voltage-dependent T-type calcium channel subunit alpha-1H (Homo sapiens), O95180 | Cav3.2-expressing cells; active compounds read low | B-score at 10 µM | 100,000 tested, 4% active | AID 449739, 2010;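 active means single-dose well whose peak fluorescence ratio is a statistical outlier from its plate by either plate-standardised score or position-corrected B-score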
CYP2C19 inhib: blockers of cytochrome P450 2C19 activity – biochemical, luminescence, ADME assay, primary screen; AID 778, 2007; CYP2C19 Supersomes, luciferin-H EGE luminescence, 30 min; 96,000 tested, 21% active; inhibition, % at 5 µM; P33261;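 active means CYP2C19 inhibition above a set limit at 5 µM in the primary screen, cut at about 50% in these data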;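 further: plate controls were negative control wells for no effect and 2.5 mM tranylcypromine positive control for full effect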
CYP2C9 activ: human CYP2C9 activators, primary screen, biochemical, luminescence; Cytochrome P450 2C9 (Homo sapiens), P11712; recombinant CYP2C9, luciferin-H conversion; active compounds read high; factor 1 = untreated enzyme, 0 = blocked; activation factor at 5 µM; 96,000 tested, 1.4% active; AID 1024, 2008;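 active means activation factor of 2 or more for CYP2C9 at a 5 µM dose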;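 further: 0 = sulfaphenazole-blocked wells and 1 = vehicle-only wells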
CYP2C9 inh: blockers of cytochrome P450 2C9 activity – biochemical, luminescence, ADME assay, primary screen; P11712; inhibition, % at 5 µM; CYP2C9 Supersomes, luciferin-H conversion; 96,000 tested, 20% active; AID 777, 2007;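 active means blocking of liver enzyme CYP2C9 beyond about 50% at 5 µM, limit read from the data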
Numbers without * were called inactive.

Results for O=C(CCCn1c(=S)[nH]c2cc3c(cc2c1=O)OCO3)N1CCN(c2ccccn2)CC1 ?
CYP2C19 act: 1; Cav3 T inh: 1.42; CYP2C19 inhib: 1.8; CYP2C9 activ: 0.5; CYP2C9 inh: 46.2

What do the screens show for `Cc1cc(Cl)ccc1OC(C)C(=O)N1CCCN(C(=O)C(C)Oc2ccc(Cl)cc2C)CC1` (centres undefined)?
CYP2C19 act: 0.8; Cav3 T inh: -5.42*; CYP2C19 inhib: 22.5; CYP2C9 activ: 1; CYP2C9 inh: 2.1

What do the screens show for `CCNc1nc(NC(C)CC)nc(Oc2ccc(=O)[nH]n2)n1` (centres undefined)?
CYP2C19 act: 0.5; Cav3 T inh: 1.08; CYP2C19 inhib: 50.3*; CYP2C9 activ: 1; CYP2C9 inh: 4.3

Results for Cc1cccc(-c2noc(CN(C(=O)c3c(-c4ccccc4Cl)noc3C)C(C)C)n2)c1 ?
CYP2C19 act: 0.1; Cav3 T inh: -5.04*; CYP2C19 inhib: 91.2*; CYP2C9 activ: 0.4; CYP2C9 inh: 63.1*

How did CCOC(=O)C1=C(CSc2nc(-c3ccccc3)ccc2C#N)OC(N)=C(C#N)C1c1cccnc1 (centres undefined) do in these assays?
CYP2C19 act: 0.1; CYP2C19 inhib: 92.0*; CYP2C9 activ: 0.1; CYP2C9 inh: 94.5*

What do the screens show for `O=C(O)CCC(=O)N1CCc2cc(S(=O)(=O)N3CCN(c4ccc(F)cc4)CC3)ccc21`?
CYP2C19 act: 1.1; Cav3 T inh: 0.468; CYP2C19 inhib: -11.4; CYP2C9 activ: 1; CYP2C9 inh: -2.0

What do the screens show for `COc1cccc(NC(=O)Nc2cccs2)c1`?
Cav3 T inh: -0.884

Results for O=S(=O)(c1ccc2ccccc2c1)N1CCC(c2nc(-c3ccncc3)no2)CC1 ?
Cav3 T inh: -0.174

How did O=C(NNC(=O)c1sc2ccccc2c1Cl)Nc1ccc(Cl)cc1 do in these assays?
CYP2C19 act: 0.8; Cav3 T inh: -0.32; CYP2C19 inhib: 24.5; CYP2C9 activ: 1.2; CYP2C9 inh: -19.1

How did COc1ccc(NC(=O)C(c2ccc(OC)cc2)N(C)C(=O)c2cnccn2)cc1 (centres undefined) do in these assays?
CYP2C19 act: 0.7; Cav3 T inh: 0.0747; CYP2C19 inhib: 29.9; CYP2C9 activ: 0.7; CYP2C9 inh: 33.7

Results for COc1ccc(N(CC(=O)NCCSC(C)(C)C)S(C)(=O)=O)c(OC)c1 ?
CYP2C19 act: 1; Cav3 T inh: 1.05; CYP2C19 inhib: 4.0; CYP2C9 activ: 1; CYP2C9 inh: -1.8

What do the screens show for `CCn1c(N2CCN(C(=S)NCCc3ccccc3)CC2)nc2ccccc21`?
CYP2C19 act: 0.4; Cav3 T inh: -3.15; CYP2C19 inhib: 55.7*; CYP2C9 activ: 0.6; CYP2C9 inh: 36.7

How did Cc1ccc(S(=O)(=O)c2c(C)nn(C(C)(C)C)c2OC(=O)C(C)(C)C)cc1 do in these assays?
CYP2C19 act: 1; CYP2C19 inhib: -0.1; CYP2C9 activ: 0.7; CYP2C9 inh: 33.2

How did CCOC(=O)c1c(C)[nH]c(C(=O)COC(=O)CSCC(=O)N(CC)CC)c1C do in these assays?
CYP2C19 act: 1; Cav3 T inh: 0.302; CYP2C19 inhib: 0.9; CYP2C9 activ: 0.6; CYP2C9 inh: 43.8

Results for CCCc1[nH]nc2c1C(c1ccc(O)cc1OCC)C(C#N)=C(N)O2 (centres undefined) ?
CYP2C19 act: 0.2; Cav3 T inh: 0.645; CYP2C19 inhib: 76.0*; CYP2C9 activ: 0.5; CYP2C9 inh: 53.2*

How did CCOC(=O)C1CCCCN1Cc1cc(Cl)ccc1O (centres undefined) do in these assays?
CYP2C19 act: 0; Cav3 T inh: -2.43; CYP2C19 inhib: 98.9*; CYP2C9 activ: 0.1; CYP2C9 inh: 94.3*

Results for O=C(NCc1ccc2c(c1)OCO2)C1CC(=O)N(c2ccc(O)cc2)C1 (centres undefined) ?
CYP2C19 act: 0.7; Cav3 T inh: -0.267; CYP2C19 inhib: 25.1; CYP2C9 activ: 2.1*; CYP2C9 inh: -113.3

Results for CCOC(=O)c1cnc2cc(Cl)c(OC)cc2c1NCC1CCCO1 (centres undefined) ?
CYP2C19 act: 0.7; Cav3 T inh: 0.338; CYP2C19 inhib: 28.3; CYP2C9 activ: 0.3; CYP2C9 inh: 69.9*

How did CCOC(=O)c1c(NS(=O)(=O)c2ccc(Br)cc2)sc2c1CCC2 do in these assays?
Cav3 T inh: -8.48*

Results for O=C(CNC(=O)c1ccco1)OCC(=O)c1ccc2ccccc2c1 ?
CYP2C19 act: 1.1; Cav3 T inh: -0.893; CYP2C19 inhib: -5.6; CYP2C9 activ: 1; CYP2C9 inh: 0.9

From PubChem
